Assay results reported in PubChem BioAssay (Tox21).
Where “and” joins values, the source holds several entries; their conditions need not be identical. Identical values can stand only once. Results filed as inconclusive are left out. Entries that show only a call come without a potency. Some compounds were tested as several samples or in several runs, with calls that do not always agree. Calls of active or inactive are those of the source. The call rests on the fitted dose curve.

Assay: qHTS assay for small molecule agonists of the antioxidant response element (ARE) signaling pathway - cell viability counter screen (AID 743203); further: nearly all actives have a fitted effect of over 55% in size
Settings: ARE-bla HepG2 viability, CellTiter-Glo luminescence, 16 h; series mostly up to 73.3 µM
Excerpt: National Center for Advancing Translational Sciences [NCATS]
NIH Chemical Genomics Center [NCGC]
U.S. Environmental Protection Agency [EPA]
National Institutes of Environmental Health Sciences [NIEHS]
National Toxicology Program [NTP]
U.S. Food and Drug Administration [FDA]
Oxidative stress has been implicated in the pathogenesis of a variety of diseases ranging from cancer to neurodegeneration. The antioxidant response element (ARE) signaling pathway plays an important role in the amelioration of oxidative stress. The CellSensor ARE-bla HepG2 cell line (Invitrogen) can be used for analyzing the Nrf2/antioxidant response signaling pathway. Nrf2 (NF-E2-related factor 2) and Nrf1 are transcription factors that bind to AREs and activate these genes. The CellSensor ARE-bla Hep G2 cell line contains a beta-lactamase reporter gene under control of the Antioxidant Response Element (ARE) stably integrated into HepG2 cells. The activation of the report gene under culture conditions can be detected by fluorescence intensity. This cell line has been used to screen the Tox21 10K compound library to identify agonists that induce oxidative stress. The cytotoxicity of the Tox21 compound library against the ARE-bla cell line was tested in parallel by measuring the cell viability using CellTiter-Glo assay (Promega, Madison, WI) in the same wells.
Tox21 Assay Protocol Summary:
ARE-bla HepG2 cells were dispensed at 2,000 cells/5 ul/well in 1536-well white wall/solid bottom plates using a Multidrop Combi (ThermoFisher Scientific, Waltham, MA) dispenser. After the assay plates were incubated at 37C/5% CO2 for 5 hrs, 23 nL of compounds dissolved in DMSO, positive controls or DMSO only was transferred to the assay plate by a pintool work station (Kalypsys, San Diego, CA). The plates were incubated at 37C/5% CO2 for 16 hrs, followed by addition of 4 ul/well of CellTiter-Glo reagent into the assay plates using a Flying Reagent Dispenser (Aurora Discovery, San Diego, CA). After 30 min incubation at room temperature, the luminescence intensity in the assay plates was measured using a ViewLux (PerkinElmer, Shelton, CT) plate reader.
Potency means the concentration at half of the fitted maximal effect.

Q: For O, which Potency is on record?
A: The Potency was “inactive”.

Q: Which Potency does the source give for CCC(C)(C)C(=O)O[C@H]1C[C@@H](C)C=C2C=C[C@H](C)[C@H](CC[C@@H]3C[C@@H](O)CC(=O)O3)[C@H]21 here?
A: The Potency was “inactive”.

Q: Which Potency does the source give for CC1=C(C=O)C(C)(C)CC=C1 here?
A: Its Potency is “inactive”.

Q: Which Potency does the source give for CC(C)(C)c1ccccc1 here?
A: Its Potency is “inactive”.

Q: Which Potency does the source give for CCOc1ccccc1C(N)=O here?
A: Its Potency is “inactive”.

Q: With CC[C@@H](N)CO as the compound, how does the Potency read?
A: Its Potency is “inactive”.

Q: For CC(C)(C)c1ccc(O)c(C(C)(C)C)c1, which Potency is on record?
A: The Potency was 61.1 µM (active).

Q: Which Potency does the source give for CN(C)c1ccc(C(=C2C=CC(=[N+](C)C)C=C2)c2ccccc2)cc1 here?
A: The Potency was 545 nM (active) and 2.98 µM (active).

Q: With Clc1ccc2c(c1)C(N1CCNCC1)=Nc1ccccc1O2 as the compound, how does the Potency read?
A: Its Potency is 54.5 µM (active) and inactive.

Q: With CCn1cc(C(=O)O)c(=O)c2cc(F)c(N3CCNC(C)C3)c(F)c21 (stereo not given) as the compound, how does the Potency read?
A: Its Potency is “inactive”.

Q: With CC(C)CCOC(=O)c1ccc(N(C)C)cc1 as the compound, how does the Potency read?
A: Its Potency is “inactive”.

Q: Which Potency does the source give for CCCOC(=O)c1cc(O)c(O)c(O)c1 here?
A: Its Potency is “inactive”.

Q: With Cc1c(O)cccc1C(=O)N[C@@H](CSc1ccccc1)[C@H](O)CN1C[C@H]2CCCC[C@H]2C[C@H]1C(=O)NC(C)(C)C as the compound, how does the Potency read?
A: Its Potency is 15 µM (active) and 26.6 µM (active).

Q: Which Potency does the source give for N[C@@H]1CONC1=O here?
A: The Potency was “inactive”.

Q: For CCN(CC)C(=S)SSC(=S)N(CC)CC, which Potency is on record?
A: The Potency was 27.9 µM (active) and inactive.

Q: For Cc1scc2c1N(C(=O)CN1CCN(C)CC1)c1ccccc1NC2=O, which Potency is on record?
A: The Potency was “inactive”.

Q: With C=C(C)C1CC=C(C)C(OC(C)=O)C1 (stereo not given) as the compound, how does the Potency read?
A: The Potency was “inactive”.

Q: For Cc1cc(C(C)(C)C)c(O)c(C(C)(C)C)c1, which Potency is on record?
A: The Potency was “inactive”.

Q: For CC(=O)O[C@]1(C(C)=O)CC[C@H]2[C@@H]3C[C@H](C)C4=CC(=O)CC[C@]4(C)[C@H]3CC[C@@]21C, which Potency is on record?
A: The Potency was “inactive”.

Q: For CNCCC(Oc1ccc(C(F)(F)F)cc1)c1ccccc1 (stereo not given), which Potency is on record?
A: Its Potency is 17 µM (active).

Q: Which Potency does the source give for NCCO here?
A: Its Potency is “inactive”.

Q: With CC(C)(C)NC(=O)[C@@H]1CN(Cc2cccnc2)CCN1C[C@@H](O)C[C@@H](Cc1ccccc1)C(=O)N[C@H]1c2ccccc2C[C@H]1O as the compound, how does the Potency read?
A: Its Potency is “inactive”.

Q: For c1cc(C(c2ccc(OCC3CO3)cc2)C(c2ccc(OCC3CO3)cc2)c2ccc(OCC3CO3)cc2)ccc1OCC1CO1 (stereo not given), which Potency is on record?
A: Its Potency is “inactive”.

Q: For CCCCC(CC)COC(=O)CC(C(=O)OCC(CC)CCCC)S(=O)(=O)O (stereo not given), which Potency is on record?
A: The Potency was 58.8 µM (active) and 54.5 µM (active).

Q: Which Potency does the source give for O=Cc1ccc(Cl)cc1 here?
A: Its Potency is “inactive”.

Q: Which Potency does the source give for CC(=O)CC(=O)Nc1ccc2[nH]c(=O)[nH]c2c1 here?
A: The Potency was “inactive”.

Q: With COc1ccc(CCN2CCC(Nc3nc4ccccc4n3Cc3ccc(F)cc3)CC2)cc1 as the compound, how does the Potency read?
A: The Potency was 6.25 µM (active) and 26.6 µM (active).

Q: Which Potency does the source give for OCCOCCN1CCN(C(c2ccccc2)c2ccc(Cl)cc2)CC1 (stereo not given) here?
A: Its Potency is “inactive”.

Q: For CCN(CC)c1ccc2c(C)cc(=O)oc2c1, which Potency is on record?
A: The Potency was “inactive”.

Q: Which Potency does the source give for O=C1NCC2(CCN(CCc3ccccc3)CC2)O1 here?
A: The Potency was “inactive”.

Q: For CCCCCCCCCCCCc1ccccc1O, which Potency is on record?
A: Its Potency is 60.3 µM (active) and 43.3 µM (active).

Q: Which Potency does the source give for O=Nc1ccc(Nc2ccccc2)cc1 here?
A: Its Potency is “inactive”.

Q: Which Potency does the source give for Cc1ccnc2c1NC(=O)c1cccnc1N2C1CC1 here?
A: The Potency was “inactive”.

Q: With O=C(O)CP(=O)(O)O as the compound, how does the Potency read?
A: The Potency was “inactive”.

Q: For CC(N)=O, which Potency is on record?
A: Its Potency is “inactive”.

Q: Which Potency does the source give for C/C=C/c1ccc(OCC)c(O)c1 here?
A: Its Potency is “inactive”.

Q: With COC(=O)c1cccc(C(=O)OC)c1 as the compound, how does the Potency read?
A: The Potency was “inactive”.

Q: With Cc1occc(=O)c1OC(=O)C(C)C as the compound, how does the Potency read?
A: The Potency was “inactive”.

Q: For COC(c1ccccc1)(c1ccccc1)[C@H](Oc1nc(C)cc(C)n1)C(=O)O, which Potency is on record?
A: Its Potency is “inactive”.

Q: With CCN(CC)CCOc1ccc(/C(=C(\Cl)c2ccccc2)c2ccccc2)cc1 as the compound, how does the Potency read?
A: Its Potency is 15.7 µM (active) and 29.8 µM (active).
